This note sets out measurements from PubChem BioAssay.

Records with an inconclusive call do not appear. The source made the active and inactive calls.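 Rule for the calls, unless noted: active = viability at or below 27.92% in each of two runs, the all-compound median minus 4 SD; inconclusive = no clear call, values can overlap the other calls; inactive = the rest.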

The nature of assay [1]: reducers of endogenous Her2 protein level, primary screen, SKBR3 breast tumor cells, AlphaScreen, ATP viability (AID 461;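 active = Her2 level under about 52% in both replicate screens, with viability over 70% of control, limit read from the data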;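 for Her2 level: lower value means less Her2 protein in the cells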;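 for viability: percent of carrier control wells set as 100% viability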). The note with it: 18-24 h, measured here: SKBR3 viability, ATP luminescence, at 10 µM.
In assay [2] the target is Receptor tyrosine-protein kinase erbB-2 (Homo sapiens) (UniProt P04626). The description is as above. The note with it: 18-24 h, at 10 µM, stronger effect = lower value.
Receptor tyrosine-protein kinase erbB-2 (Homo sapiens), sequence (P04626 whole entry, looked up): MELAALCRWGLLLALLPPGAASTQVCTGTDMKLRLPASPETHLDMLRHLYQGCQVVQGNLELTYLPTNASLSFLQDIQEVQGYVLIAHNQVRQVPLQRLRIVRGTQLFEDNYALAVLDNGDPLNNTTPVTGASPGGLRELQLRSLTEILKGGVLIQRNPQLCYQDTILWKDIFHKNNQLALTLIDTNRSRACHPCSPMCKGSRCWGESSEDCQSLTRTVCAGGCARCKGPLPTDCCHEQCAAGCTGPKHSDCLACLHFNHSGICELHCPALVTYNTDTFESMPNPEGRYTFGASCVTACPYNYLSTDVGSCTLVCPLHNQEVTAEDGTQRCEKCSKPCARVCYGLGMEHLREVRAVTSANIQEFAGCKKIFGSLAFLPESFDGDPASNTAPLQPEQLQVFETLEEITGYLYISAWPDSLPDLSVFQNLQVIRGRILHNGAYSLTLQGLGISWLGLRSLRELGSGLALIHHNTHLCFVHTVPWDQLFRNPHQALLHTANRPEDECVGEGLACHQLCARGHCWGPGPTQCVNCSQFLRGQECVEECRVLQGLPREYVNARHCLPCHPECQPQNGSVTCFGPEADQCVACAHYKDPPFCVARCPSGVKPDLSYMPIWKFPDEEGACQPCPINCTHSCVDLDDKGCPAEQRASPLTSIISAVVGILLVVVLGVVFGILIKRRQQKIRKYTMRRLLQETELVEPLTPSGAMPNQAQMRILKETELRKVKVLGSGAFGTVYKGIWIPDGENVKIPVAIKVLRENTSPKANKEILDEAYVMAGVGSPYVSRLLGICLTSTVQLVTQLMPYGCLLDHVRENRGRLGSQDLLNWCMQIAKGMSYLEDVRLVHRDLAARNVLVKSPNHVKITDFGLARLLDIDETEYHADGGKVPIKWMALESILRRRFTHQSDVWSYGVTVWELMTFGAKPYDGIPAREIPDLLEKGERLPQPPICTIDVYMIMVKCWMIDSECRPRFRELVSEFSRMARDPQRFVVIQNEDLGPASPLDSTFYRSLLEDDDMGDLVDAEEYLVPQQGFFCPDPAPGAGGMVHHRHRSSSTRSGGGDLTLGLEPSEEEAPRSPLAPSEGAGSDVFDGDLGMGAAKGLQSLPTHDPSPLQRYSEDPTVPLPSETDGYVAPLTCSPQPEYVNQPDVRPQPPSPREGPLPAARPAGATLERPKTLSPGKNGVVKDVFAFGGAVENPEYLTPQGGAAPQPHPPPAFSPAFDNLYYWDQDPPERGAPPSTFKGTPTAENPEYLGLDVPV
The nature of assay [3]: SK-BR-3 cell growth inhibitors, pilot screen, 24 h, human (AID 572;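 active = viability at or below 10% of carrier control in both of two separate runs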;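 note: compound exposure lasted between 18 and 24 h rather than exactly 24 h; 100% = carrier-treated control wells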). The note with it: SK-BR-3 viability, CellTiter-Glo luminescence, at 10 µM, stronger effect = lower value.
A short description of assay [4]: HUVEC growth inhibition – cell-based, human, primary screen (AID 575;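 active = viability at or below 30% in both replicate assays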;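 note: 100% = median of untreated cell wells with 0.1% DMSO on each plate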). The note with it: HUVEC proliferation, CellTiter-Glo luminescence, 72 h; at 10 µM; stronger effect = lower value. In general terms: Cellular ATP, detected with luciferase, serves as a proxy for viable cell number.
A short description of assay [5]: growth inhibitors of H69AR lung tumor, primary screen, human, duplicate replicates (AID 580;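 active = viability at or under a set limit in both replicates, limit being median viability minus 3 SD, cut at about 48% in these data, passing the limit was not always enough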;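 note: 100% = mean luminescence of untreated wells and 0% = no signal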). Particulars: H69AR lung tumor cells viability, ATP luminescence, 72 h; at 10 µM; stronger effect = lower value.
Assay [6] in a line: reversal of MRP1-mediated doxorubicin resistance, pilot screen, H69AR cells, doxorubicin co-treatment (AID 601;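 active = viability loss from added drug above about 55%, and viability with drug at most 40%, in both replicates, limit read from the data, passing the limit was not always enough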). The note with it: CellTiter-Glo, 72 h, at 10 µM; for differential viability (reversal): stronger effect = higher value.
Assay [7] is described as follows: 384-well plate pilot, post-Golgi transport modulator project, inhibition of yeast transport mutant growth (AID 636; in the data active = inhibition above about 31%). The note with it: absorbance 615 nm, about 18 h, stronger effect = higher value.
A short description of assay [8]: growth suppression of yeast trafficking mutant, preliminary HTS, modulators of trafficking downstream of Golgi apparatus project, 1536-format plate, OD 615 nm (AID 637; in the data active = inhibition above about 30%). The note with it: yeast transport mutant growth, absorbance 615 nm, 18 h; stronger effect = higher value.
Assay [9] can be described thus: OD615 S. cerevisiae growth inhibition, permissive medium, pilot counter-assay, permissive growth control for S. cerevisiae lifespan shortening project (AID 705;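 active = growth inhibition above 25% in both replicates, a cutoff set 3 SD above the mean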). The note with it: OD615, 24 h, at 10 µM, stronger effect = higher value.
Assay [10] in a line: Restrictive medium S. cerevisiae growth inhibition, OD615, pilot screen of yeast lifespan reduction project, restrictive growth control (AID 706;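 active = growth inhibition above a set limit, 3 SD over mean compound inhibition, in both replicates, cut at about 43% in these data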;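 note: modified DeaD lifespan yeast strain shifted to restrictive glucose medium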). Particulars: OD615, 48 h, at 10 µM, stronger effect = higher value.
Assay [11] can be described thus: viability gain of MRP-1-high H69AR cells under doxorubicin, pilot screen, MRP-1 activator project, CellTiter-Glo, duplicate (AID 807;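 active = viability increase at or above a cutoff of the median across tested compounds plus 3 SD, cut at about 8.5% in these data, passing the limit was not always enough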;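 note: compound pretreatment 18-22 h then 72 h combined with doxorubicin; 0% = doxorubicin alone and 100% = vehicle without doxorubicin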). The note with it: H69AR viability with doxorubicin, CellTiter-Glo luminescence; at 10 µM; stronger effect = higher value.
Assay [12] is described as follows: growth suppression of beta-catenin knockout HCT116, pilot screen, human colon tumor cells (AID 823;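 active = cell viability at or below a set limit in both duplicate runs, the limit being the all-compound median minus 4 SD, cut at about 23% in these data, passing the limit was not always enough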;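 note: 0% = wells killed by 20 µM Hyamine and 100% = untreated DMSO cell wells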). Particulars: CellTiter-Glo, 60 h, at 10 µM, stronger effect = lower value.
A short description of assay [13]: growth suppression of PTEN-deleted HCT116, pilot screen, cell-based, HCT116 clonal line, CellTiter-Glo (AID 824).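 Note: 0% = 20 µM Hyamine control and 100% = vehicle cell control.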 Particulars: 60 h, at 10 µM, stronger effect = lower value.
A short description of assay [14]: inhibitors of the yeast RAM network, pilot screen, dse1pr::URA3 reporter, 5-FOA selection (AID 869;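 active = inhibition over a set limit, the all-compound mean plus 3 SD, in both replicate runs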;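 note: 0% = DMSO wells with no growth and 100% = 10 µM 1-NA-PP1 with full growth; RAM network block rescues cells from 5-FOA so hits raise OD615 growth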). The note with it: S. cerevisiae dse1pr::URA3 5-FOA growth, OD615, 2 d; at 10 µM; stronger effect = higher value; strain carries analog-sensitive mutant Cbk1 kinase.
Assay [15] can be described thus: RAM signaling pathway blockade in yeast – S. cerevisiae, Pdr1DBD-CYC8 efflux-inhibited sensitized strain, primary screen (AID 1298;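 active = RAM network inhibition above 8.4% in each of two replicates, 3 SD over the compound average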;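 note: 0% = DMSO untreated cells without growth and 100% = 10 µM 1-NA-PP1 full growth; higher means more yeast growth rescued from 5-FOA killing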). Particulars: S. cerevisiae cbk1-as DSE1-URA3 strain, 5-FOA growth OD615, 2 d; at 50 µM; stronger effect = higher value.
The mark [16] stands for this setting: H69AR cells + 2 uM doxorubicin, measured here: viability with 2 uM doxorubicin, stronger effect = lower value.
Setting [17] is: H69AR cells, compound alone cytotoxicity.

For the compound `CCOc1ccc(-c2cc(CCCC(=O)N3CCN(c4ccc(OC)cc4)CC3)no2)cc1`, the viability in assay [1] was 85%; in assay [3] it was 85% (inactive); in [4] it was 77.8% (inactive); in assay [5], 67.7% (inactive); in assay [6] (setting [16]), 70.2%; in assay [6] (setting [17]) it was 67.7%. Moreover, the viability was 81.7% (inactive) in [12] and 82.5% (inactive) in assay [13]. The Her2 level in assay [2] is 104% (inactive). Moreover, the differential viability (reversal) in assay [6] (H69AR cells + 2 uM doxorubicin) was -2.52% (inactive). In addition, the inhibition in assay [7] was 4.1% (inactive); in assay [8] it was -2.67% (inactive); in assay [14], 2.54% (inactive). Also, the values for the growth inhibition in [9] and in assay [10] were 2.23% (inactive) and 1.43% (inactive), respectively. In assay [11], the viability increase is -3.39% (inactive). Also, the RAM network inhibition in assay [15] was 8.59% (inactive).
Turning to `O=C(Cn1ncc2c1-c1ccccc1OC2)Nc1ccc(Cl)cn1`, the viability is 91.5% in [1]; 91.5% (inactive) in assay [3]; 80.1% (inactive) in assay [4]; 99.3% (inactive) in assay [5]; 91.5% in assay [6] (setting [16]); 99.3% in assay [6] (setting [17]). Also, the values for the viability in [12] and in assay [13] were 95.9% (inactive) and 95.1% (inactive), respectively. In addition, the Her2 level in assay [2] was 95% (inactive). Moreover, in assay [6] (H69AR cells + 2 uM doxorubicin), the differential viability (reversal) was 7.75% (inactive). Further, the inhibition in assay [7] was -0.26% (inactive); in assay [8], -5.5% (inactive); in assay [14], 4.09% (inactive). Further, the growth inhibition in assay [9] was 1.63% (inactive); in assay [10], 0.96% (inactive). For the same compound, the viability increase in assay [11] is -3.35% (inactive). In addition, the RAM network inhibition in assay [15] is 0.83% (inactive).
For the compound `O=C(CSc1nnnn1-c1ccccc1Cl)Nc1ccc2c(c1)OCCO2`, the viability was 91.5% in assay [1]; 91.5% (inactive) in [3]; 101% (inactive) in assay [4]; 77.2% (inactive) in [5]; 85.2% in [6] (setting [16]); 77.2% in [6] (setting [17]). Also, the results for the viability in assay [12] and in assay [13] were 99.4% (inactive) and 87.5% (inactive), respectively. Further, the Her2 level in [2] was 96% (inactive). Moreover, in assay [6] (H69AR cells + 2 uM doxorubicin), the differential viability (reversal) is -7.98% (inactive). Besides, the inhibition is -0.4% (inactive) in assay [7], 4.33% (inactive) in [8] and 2.22% (inactive) in [14]. The growth inhibition in assay [9] is 1.69% (inactive); in assay [10], 3.15% (inactive). Also, the viability increase in [11] was 1.44% (inactive). In addition, in [15], the RAM network inhibition was 5.58% (inactive).
On to `COc1ccc(NC(=O)CSc2nnc(Cc3cccn3C)n2-c2ccc(F)cc2)cc1OC`, for which the viability in assay [1] was 86%; in [3], 86% (inactive); in assay [4], 104% (inactive); in [5], 94.7% (inactive); in [6] (setting [16]), 94%; in assay [6] (setting [17]), 94.7%. Also, the viability was 94.5% (inactive) in assay [12] and 94.2% (inactive) in assay [13]. Further, in [2], the Her2 level is 92.5% (inactive). The differential viability (reversal) in [6] (H69AR cells + 2 uM doxorubicin) is 0.655% (inactive). Moreover, the inhibition in assay [7] was 0.38% (inactive); in [8] it was 3.17% (inactive); in assay [14], 1.43% (inactive). The growth inhibition in assay [9] was 3.84% (inactive); in [10], 1.52% (inactive). In addition, in assay [11], the viability increase is -3.01% (inactive). Also, in assay [15], the RAM network inhibition was 2.95% (inactive).
`COc1ccc(C(=O)CN2C3=NCCCN3c3ccccc32)cc1OC`: the viability in assay [1] is 89%; in [3], 89% (inactive); in assay [4], 81.3% (inactive); in assay [5], 82.4% (inactive); in assay [6] (setting [16]), 77.1%; in [6] (setting [17]), 82.4%. Also, the viability in assay [12] was 56.2% (inactive); in [13] it was 64.7% (inactive). Besides, the Her2 level in assay [2] was 109% (inactive). Further, in assay [6] (H69AR cells + 2 uM doxorubicin), the differential viability (reversal) was 5.29% (inactive). The inhibition was -0.39% (inactive) in [7], 2.5% (inactive) in [8] and 1% (inactive) in assay [14]. The growth inhibition in assay [9] is -6.53% (inactive); in assay [10], -6.88% (inactive). Further, in assay [11], the viability increase was -2.15% (inactive). Moreover, in [15], the RAM network inhibition was 2.03% (inactive).
`Cn1c(Cc2ccccc2)nnc1SCC(=O)NC1CCCCC1`: the viability in assay [1] is 107%; in assay [3], 107% (inactive); in assay [4], 91.5% (inactive); in assay [5], 92.5% (inactive); in assay [6] (setting [16]), 79.6%; in assay [6] (setting [17]) it was 92.5%. The viability in assay [12] is 97.4% (inactive); in assay [13], 103% (inactive). In addition, the Her2 level in assay [2] was 94.5% (inactive). In addition, the differential viability (reversal) in assay [6] (H69AR cells + 2 uM doxorubicin) was 12.9% (inactive). For the same compound, the inhibition in assay [7] was -6.08% (inactive); in assay [8] it was 3% (inactive); in assay [14], 1.4% (inactive). Moreover, the growth inhibition is 1.09% (inactive) in [9] and 10% (inactive) in assay [10]. Besides, in assay [11], the viability increase is 0.74% (inactive). In addition, the RAM network inhibition in [15] is 1.4% (inactive).
Regarding `CN(CCNS(=O)(=O)c1ccc2c(c1)oc(=O)n2C)Cc1ccccc1`, the viability in [1] was 86%; in [3] it was 86% (inactive); in [4] it was 90.7% (inactive); in [5], 98.1% (inactive); in assay [6] (setting [16]) it was 87.9%; in assay [6] (setting [17]), 98.1%. Further, the figures for the viability in [12] and in assay [13] were 97.5% (inactive) and 90.2% (inactive), respectively. Moreover, the Her2 level in [2] is 99% (inactive). Also, in [6] (H69AR cells + 2 uM doxorubicin), the differential viability (reversal) is 10.2% (inactive). Besides, the inhibition was -2.95% (inactive) in assay [7], -2.33% (inactive) in [8] and 2.44% (inactive) in assay [14]. Also, the growth inhibition in [9] was -2.83% (inactive); in assay [10], 5.57% (inactive). Further, in [11], the viability increase is -1.52% (inactive). Also, in assay [15], the RAM network inhibition is 4.66% (inactive).
On to `CCCCn1c(CN2CCN(c3ccccc3)CC2)nc2c1c(=O)n(C)c(=O)n2C`, for which the viability in [1] was 89%; in assay [3], 89% (inactive); in assay [4], 85.7% (inactive); in assay [5], 85.6% (inactive); in [6] (setting [16]), 66.4%; in [6] (setting [17]) it was 85.6%. The values for the viability in assay [12] and in assay [13] were 36.1% (inactive) and 65.2% (inactive), respectively. Further, the Her2 level in [2] was 105% (inactive). Also, in assay [6] (H69AR cells + 2 uM doxorubicin), the differential viability (reversal) was 19.2% (inactive). Also, the inhibition in assay [7] is -2.27% (inactive); in assay [8], -3.67% (inactive); in [14] it was 0.475% (inactive). In addition, the growth inhibition is -4.55% (inactive) in assay [9] and 1.55% (inactive) in assay [10]. For the same compound, in assay [11], the viability increase is -3.11% (inactive). For the same compound, in [15], the RAM network inhibition is 2.8% (inactive).
On to `CC(Sc1nc(-c2ccccc2)cc(C(F)(F)F)n1)C(=O)N1CCCC1` (stereo not drawn), for which the viability in assay [1] is 84.5%; in assay [3] it was 84.5% (inactive); in assay [4], 89.7% (inactive); in assay [5], 88.8% (inactive); in assay [6] (setting [16]), 97.3%; in assay [6] (setting [17]) it was 88.8%. Moreover, the viability is 89.2% (inactive) in assay [12] and 84% (inactive) in assay [13]. Also, in [2], the Her2 level was 94.5% (inactive). In addition, the differential viability (reversal) in assay [6] (H69AR cells + 2 uM doxorubicin) was -8.49% (inactive). In addition, the inhibition in [7] was -4.13% (inactive); in assay [8], -3.61% (inactive); in assay [14], 0.895% (inactive). Besides, the growth inhibition was -2% (inactive) in assay [9] and -21.7% (inactive) in assay [10]. Further, in assay [11], the viability increase is -2.25% (inactive). Further, the RAM network inhibition in assay [15] was 1% (inactive).

One may read the viability as a read-out of living cells in per cent, often relative to untreated cells. By inhibition is commonly meant the change of the read-out against control, counted positive when it falls.
